The list is not random: actives were taken first. Their share in the collection is about 5%.
SENP8 block-1 = SENP8 (human) protease inhibition; Q96LD8; recombinant SENP8, Nedd8 substrate fluorescence; inhibition, % at 20 µM; hit rate 0.64% among 360,000; AID 602440; in the data active = inhibition mostly above about 40%, no sharp cut-off; inactive = mostly below about 27%
SENP8 block-2 = SENP8 protease inhibition; purified SENP8, Z-RLRGG-aminoluciferin cleavage, luminescence; inhibition, % at 10 µM; hit rate 1.2% among 330,000; AID 2540; in the data active = inhibition above about 50%
EBI2 antag = blocks human EBI2 receptor beta-arrestin signaling; EBI2 beta-arrestin recruitment, luminescence, 7a,25-OHC stimulated; P32249; inhibition, % at 5 µM; hit rate 0.81% among 360,000; in the data active = inhibition above about 38%;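 also: enzyme fragment complementation signal reports receptor beta-arrestin coupling in cells; 0% = agonist plus DMSO wells and 100% = wells without agonist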
AHR activator = activates the human aryl hydrocarbon receptor; activation, % at 5 µM; hit rate 2.5% among 320,000; P35869; AHR-responsive luciferase reporter cells, luminescence; AID 2796; in the data active = activation above about 47%;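 also: 0% = vehicle wells and 100% = reference agonist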
Target sequence (P35869 whole entry, looked up): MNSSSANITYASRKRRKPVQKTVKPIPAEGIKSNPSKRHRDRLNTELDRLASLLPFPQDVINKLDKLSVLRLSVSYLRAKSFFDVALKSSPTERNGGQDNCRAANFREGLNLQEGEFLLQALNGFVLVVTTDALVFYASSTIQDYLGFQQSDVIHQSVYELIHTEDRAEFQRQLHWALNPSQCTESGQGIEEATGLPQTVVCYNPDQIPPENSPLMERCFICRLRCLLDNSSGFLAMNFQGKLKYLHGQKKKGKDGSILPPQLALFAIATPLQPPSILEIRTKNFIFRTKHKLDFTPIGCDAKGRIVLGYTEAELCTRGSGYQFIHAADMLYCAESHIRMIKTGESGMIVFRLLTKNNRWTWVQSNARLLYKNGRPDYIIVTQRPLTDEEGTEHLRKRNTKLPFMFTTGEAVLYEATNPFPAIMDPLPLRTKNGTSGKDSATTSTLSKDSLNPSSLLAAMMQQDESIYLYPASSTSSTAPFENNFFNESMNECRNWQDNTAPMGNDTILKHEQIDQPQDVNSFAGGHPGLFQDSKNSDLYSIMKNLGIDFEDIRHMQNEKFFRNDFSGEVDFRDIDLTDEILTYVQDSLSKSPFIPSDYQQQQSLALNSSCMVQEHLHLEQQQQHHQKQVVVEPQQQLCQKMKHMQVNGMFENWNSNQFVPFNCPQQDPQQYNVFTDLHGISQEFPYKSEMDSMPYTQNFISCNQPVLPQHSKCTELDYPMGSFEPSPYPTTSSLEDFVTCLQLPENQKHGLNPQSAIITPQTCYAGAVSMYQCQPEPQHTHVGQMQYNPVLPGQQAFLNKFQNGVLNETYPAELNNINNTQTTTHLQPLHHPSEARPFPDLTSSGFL
SENP6 inh = blocks the human protease SENP6. Q9GZR1. Recombinant SENP6 catalytic domain, aminoluciferin luminescence. inhibition, % at 10 µM. hit rate 1.8% among 330,000;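 active = inhibition above about 50% at the single tested dose, limit read from the data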;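 also: plate controls were DMSO wells with enzyme for no effect and DMSO wells lacking enzyme for full effect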
SENP7 block = blocks the human protease SENP7; inhibition, % at 5 µM; recombinant SENP7, Z-RLRGG-aminoluciferin luminescence, 40 min; hit rate 1.5% among 330,000; Q9BQF6;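 active = inhibition above about 50% at the single test dose, limit read from the data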;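 also: plate controls were DMSO with enzyme for no effect and no enzyme buffer wells for full effect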
AHR act cf = confirmation of human aryl hydrocarbon receptor activators; shares compounds with AHR activator; human cells, AHR-responsive luciferase reporter, luminescence; activation, % at 9 µM; hit rate 87% among 2,300; in the data active = activation above about 49%;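 also: HepG2 hepatoma cells carrying a DRE-driven firefly luciferase reporter; 0% = vehicle wells and 100% = reference agonist wells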
PXR counter = counter-screen for AHR activators: human PXR activators | shares compounds with AHR activator | cell-based PXR reporter, luciferase luminescence | activation, % at 11.6 µM | hit rate 88% among 2,300 | AID 434939; in the data active = activation above about 11%;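 also: human hepatoma DPX-2 cells expressing full-length human PXR; 0% = DMSO and 100% = reference agonist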
Numbers without * were called inactive; i = inactive; / = no result given.

SMILES | SENP8 block-1 | SENP8 block-2 | EBI2 antag | AHR activator | SENP6 inh | SENP7 block | AHR act cf | PXR counter
COCCc1ncc(CN2CCCCC2C(=O)Nc2ccc(Oc3ccccc3)nc2)cn1 (stereo unspecified) | 4 | 10 | 19 | 2 | 0 | -11 | / | /
CCCCOc1ccc(CNn2c(C)nc3ccccc3c2=O)cc1 | -4 | -6 | 0 | 1 | -10 | -9 | / | /
O=C(c1coc2ccc(O)cc12)C1CC1 | 12 | 3 | -1 | -6 | 8 | 8 | / | /
O=[N+]([O-])c1ccc(N=Nc2c(Cl)cc(O)cc2Cl)cc1 | 37 | / | 5 | -3 | / | / | / | /
CCCCNC(=O)CC1Nc2ccccc2NC1=O (stereo unspecified) | -181 | 2 | -3 | 86* | 0 | -2 | 52* | 58*
Cc1cc(NS(=O)(=O)c2ccc(NC(=O)C(C(C)C)N3C(=O)c4ccccc4C3=O)cc2)nc(C)n1 (stereo unspecified) | 11 | 0 | -7 | -3 | 2 | 4 | / | /
Cc1c(-c2nc(-c3cccnc3)no2)cccc1[N+](=O)[O-] | -1 | -12 | 16 | 88* | 3 | -7 | 119* | 19*
O=C(NNC(=O)c1ccc(NC(=O)C2CC2)cc1)c1ccc(F)cc1 | -34 | -1 | -16 | / | 3 | -2 | / | /
O=C1CSC(=S)N1Cc1ccccc1 | 19 | / | 1 | / | / | / | / | /
NNC(=O)c1[nH]c2ccccc2c1-c1ccccc1 | -18 | 8 | -4 | 94* | -1 | 3 | 17 | 10
Nc1nnnn1/N=C/c1ccc(Br)cc1 | 7 | -4 | 34 | / | -6 | -2 | / | /
OC(c1ccccc1)c1nc(/C=C/c2ccccc2)cs1 (stereo unspecified) | 1 | / | 5 | / | / | / | / | /
O=[N+]([O-])c1cccc2ccc(/C=C/c3ccc(F)cc3)nc12 | 16 | -7 | 16 | 186* | 8 | -7 | 229* | 19*
O=C1NCCC/C1=N\Nc1ccc(Br)cc1 | 12 | -14 | 9 | 119* | -25 | -8 | 124* | 21*
CN(C)C(=O)CCc1ccc2c3c([nH]c2c1)[C@]1(CCC2CCCC2)[C@@H](C(=O)N2CCOCC2)C[C@H](CC(=O)NCCC2=CCCCC2)C(=O)N1CC3 | 1 | / | 32 | / | / | 6 | / | /
O=C1CN(C(=O)CNCc2ccccc2Cl)c2ccccc2N1 | 3 | 0 | 2 | 88* | -26 | 10 | 61* | 39*
O=C(/C=C/c1ccccc1)c1c[nH]c2ccccc12 | 9 | 38 | 10 | 84* | 58* | 84* | 93* | 32*
O=C(CC1Sc2ccccc2NC1=O)Nc1ccccc1[N+](=O)[O-] (stereo unspecified) | 23 | -7 | -3 | 152* | -13 | -10 | 111* | 38*
Cc1csc(=O)n1CC(=O)OCC(=O)NCc1ccc(Cl)cc1Cl | 13 | -8 | 3 | -1 | -4 | -3 | / | /
c1ccc(-c2nc(NCCCn3ccnc3)c3ccccc3n2)cc1 | -16 | 0 | 22 | 82* | 4 | -2 | 89* | 76*
COc1ccc(Cl)cc1NC(=O)C1CC(=O)N(C2CCCCC2)C1 (stereo unspecified) | 10 | 2 | 1 | 5 | 15 | 3 | / | /
CCCn1c(C)cc(/C=C(\C#N)C(=O)OCC(=O)N(CC)c2c(N)n(Cc3ccccc3)c(=O)[nH]c2=O)c1C | -122 | / | 10 | / | / | / | / | /
CC1(C)CC(NC(=O)c2ccccc2F)CC(C)(C)N1 | 20 | -3 | 3 | -2 | 12 | 7 | / | /
Cc1nc(Cl)sc1C(=O)Nc1ccc(C(F)(F)F)cc1 | 4 | 12 | -13 | 99* | 29 | 26 | 106* | /
CN=C1SC(CC(=O)Nc2ccc(F)cc2F)C(=O)N1/N=C/c1ccc(OC(F)F)c(OC)c1 (stereo unspecified) | 18 | 11 | 6 | 11 | -10 | -1 | / | /
SMILES | SENP8 block-1 | SENP8 block-2 | EBI2 antag | AHR activator | SENP6 inh | SENP7 block | AHR act cf | PXR counter
Cc1nnc(N/N=C/c2ccc(-c3ccccc3F)o2)n1N | -268 | -5 | -8 | 109* | 1 | 7 | 75* | 24*
O=C(N/N=C/c1sc(=O)[nH]c1-[n+]1ccc2ccccc2c1)c1ccccc1[O-] | -82 | 2 | 13 | 84* | 6 | 13 | 71* | 12*
CC(=O)N(c1ccc(Cl)cc1)c1nc(C)cc(C)c1C#N | 2 | -3 | 0 | 102* | 5 | 2 | 112* | 110*
CC(=O)Oc1cccc(N2C(=O)c3ccc(C(=O)Nc4c[nH]c(=O)[nH]c4=O)cc3C2=O)c1 | 1 | -15 | -7 | -1 | -11 | -5 | / | /
COc1ccc(C(=O)NC(=S)Nc2cccc3ncccc23)cc1[N+](=O)[O-] | 2 | 8 | 5 | 0 | 0 | 1 | / | /
O=C(COc1ccccc1)c1ccccc1 | 12 | / | 0 | / | / | / | / | /
O=C(O)CC1c2ccccc2CCN1S(=O)(=O)c1ccccc1 (stereo unspecified) | 18 | -1 | -3 | -1 | -3 | 3 | / | /
CN(C)S(=O)(=O)Oc1ccsc1C(=O)Nc1ccc(Cl)c(Cl)c1 | 9 | -10 | 16 | 90* | -17 | -1 | 122* | 35*
Cn1ncc(N=Cc2ccccc2)c1C(N)=O | 4 | -2 | -9 | 5 | -10 | -3 | / | /
COc1cc(NC(=O)c2noc(C)c2[N+](=O)[O-])c(OC)cc1Cl | 6 | 8 | -13 | 80* | 9 | -5 | 102* | 30*
Cc1cccc(-c2oc3ccccc3c2C#CCCO)c1 | -458 | -13 | 5 | 97* | -11 | -6 | 68* | 24*
O=C(Nc1ccc(F)cc1)c1cnc(-c2ccccc2)nc1-c1ccccc1 | 27 | -1 | 14 | 124* | -4 | -5 | 53* | 81*
O=C(CSc1nnc(NC(=O)c2ccc3c(c2)OCO3)s1)NCc1ccco1 | -84 | 0 | -2 | 82* | 3 | 65* | 31 | 11*
CC(=O)c1c2c3c(cccc3n(C)c1=O)C(=O)c1ccccc1-2 | / | -19 | / | 7 | -6 | -9 | / | /
NC(=S)N/N=C/c1ccc(-c2cc(Cl)c(Cl)cc2Cl)o1 | -384 | -1 | 31 | 108* | 2 | 4 | 102* | 22*
CNc1sc(C(=O)c2ccccc2F)c(N)c1-c1nc2ccccc2s1 | -13 | 10 | -2 | 90* | 33 | 0 | 88* | 48*
NC1=NN=C(c2ccc3c(c2)OCCO3)CS1 | 8 | 34 | -6 | 87* | 11 | 22 | -6 | -2
c1coc(-c2cc3nc(NC4CCCCC4)ccn3n2)c1 | i | / | 16 | / | / | / | / | /
N/C(=N\O)c1ccc([N+](=O)[O-])s1 | 31 | 6 | 2 | 0 | 7 | 7 | / | /
NC(=O)CSc1nc2ccccc2c(=O)n1Cc1ccco1 | 7 | 3 | 2 | 4 | -15 | 5 | / | /
Cn1cc(/C=N\NC(=O)C2COc3ccccc3O2)c2ccccc21 (stereo unspecified) | / | -7 | / | 97* | -16 | -13 | 71* | 12*
